Assay results reported in PubChem BioAssay (NCI).
Compounds without any hit were thinned out: in the full panel of roughly 79,000, 15% have a hit. Unmarked numbers belong to inactive results. Calls of active or inactive are those of the source. No stated cut-off is given here; in the data, active means growth inhibition above about 70%; inactive means the rest.

Assay: NCI Yeast Anticancer Drug Screen. Data for the rad50 strain (AID 155);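 further: 0% = growth of vehicle-only cultures of the same strain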
Details: S. cerevisiae rad50 strain growth inhibition; at 5.0 µM (retest, dose inferred, filed as 0.5); active compounds read high
In short: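 Relative growth inhibition (compound vs vehicle) was measured in yeast with a defined repair-gene alteration.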

SMILES | growth inhibition
CCC/C(Cl)=N\OC(=O)Nc1cccc(C(F)(F)F)c1 | -15%
[O-][n+]1c2ccc(O)cc2nc2ccc(Cl)cc21 | -5%
Clc1ccccc1C1OC1c1ccccc1Cl (centres undefined) | 57%
c1ccc2c(c1)c1ncccc1c1nccnc21 | -46%
CC(=O)Nc1ccc2c(c1)C(=Nc1ccc(C(=O)O)cc1)c1ccccc1-2 | 6%
COc1ccc(OC)c2cc3ccccc3cc12 | 52%
COc1cc(C2c3cc4c(cc3OC(NNc3ccccc3)C2C)OCO4)cc(OC)c1OC (centres undefined) | 14%
O=C1c2cc([N+](=O)[O-])ccc2-c2cccc(F)c21 | 7%
CCCCCCCCCCCC(=O)N(C)C | 38%
CCCCCCCCCCCC1=C(O)C(=O)C=C(O)C1=O | 32%
Cc1ccc(CSC(N)=Nc2ccccc2)cc1C | 5%
CCCCCCCCCCC1CCC(=O)O1 (centres undefined) | -2%
O=[N+]([O-])c1cc(CCl)ccc1CCl | -3%
Nc1ccc2c(c1)C(=O)c1cccc(N)c1C2=O | 51%
CCCCCCCCCCNC(=O)OCC | 1%
CC1=C(C)Cc2c(O)ccc(O)c2C1 | -9%
COc1ccc2c(c1)C(=O)c1ccccc1C2 | -23%
CCC(=O)OCCn1c2nc(=O)[nH]c(=O)c-2nc2cc(C)c(C)cc21 | 3%
O=C(OCCN1CCCCCC1)C(c1ccsc1)C1CCCCC1 (centres undefined) | 13%
Oc1c(Br)cc(Br)cc1C1CCCCC1 | 39%

SMILES | growth inhibition
CC1(C)[C@@H]2CC[C@]1(C)[C@H](OC(=O)CSC#N)C2 | -5%
S=C(N/N=C(/c1ccccc1)c1ccccn1)N1CCCCCC1 | 5%
Cc1ccc2[nH]c3c(C)c4cc[n+](C)cc4c(C)c3c2c1 | 22%
CNC(=O)OCc1c(COC(=O)NC)c(-c2ccc(-c3ccccc3)cc2)n(C)c1C | 25%
COc1ccccc1/C=C1\Sc2scc(-c3cccc([N+](=O)[O-])c3)[n+]2C1=O | 12%
O=[N+]([O-])c1ccc2c(c1)C(N1CCN(CCO)CC1)Cc1ccc(F)cc1S2 (centres undefined) | 3%
Cc1ccc(CCC2=CCCc3c2ccc2ccccc32)cc1 | -7%
O=[N+]([O-])c1cccc2nccc(NCCCO)c12 | 32%
Cc1ccc(-n2cc(-c3ccc(Cl)cc3)c(C#N)c2N)cc1 | 13%
Cc1ccc(S/N=C\c2ccccc2O)cc1 | -130%
O=C(O)C1OC1(c1cccc(Cl)c1)c1ccccc1Cl (centres undefined) | 43%
NC(=S)N/N=C\c1nccc2ccccc12 | -151%
Clc1cccc(C(Nc2nncs2)Nc2nncs2)c1Cl | 0%
O=C(OCC=C1CCCC1)c1cc([N+](=O)[O-])cc([N+](=O)[O-])c1 | 11%
O=C(Nc1ccccc1)C(=O)C(C(=O)c1ccccc1)C(c1ccccc1)c1ccccc1 (centres undefined) | 11%
N#CN1C2CCC1CC(=O)C2 | 66%
COc1ccccc1C(=O)OCC1CCCN2CCCCC12 (centres undefined) | 21%
CCNc1nnc(CSc2nc(-c3ccccc3)c(-c3ccccc3)[nH]2)s1 | 7%
O=C1c2ccccc2-c2n[nH]c3cccc1c23 | 100% (active)
